From PubChem BioAssay (Tox21)
Inconclusive results are not listed. The source made the active and inactive calls. Unless noted, calls come from the whole dose curve; as a rule, active = well fitted curve in the direction sought with a large enough effect in the repeat runs; inconclusive = weak or mixed curves; inactive = no such curve, though single readings can be large; an effect the other way counts as inactive or inconclusive.

Experiments:
[1] = qHTS assay to identify small molecule antagonists of the peroxisome proliferator-activated receptor gamma (PPARg) signaling pathway - cell viability counter screen (AID 743194); note: nearly all actives have a fitted effect of over 55% in size
Summary of the method: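 PPARg-UAS-bla HEK293H cells were plated, rested 5 h at 37 C, then treated with compounds plus rosiglitazone (50 nM final) for 17 h at 37 C; viability was then read by CellTiter-Glo luminescence after 30 min at room temperature.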

[2] = qHTS assay for small molecule agonists of the antioxidant response element (ARE) signaling pathway - cell viability counter screen (AID 743203; calls by dose curve; note: nearly all actives have a fitted effect of over 55% in size)
Summary of the method: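 Viability counter screen: CellTiter-Glo luminescence, read after 30 min at room temperature, in ARE-bla HepG2 wells. Compound exposure lasted 16 h at 37C/5% CO2, following a 5 h pre-incubation of the cells after plating.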

[3] = qHTS assay for small molecule activators of the heat shock response signaling pathway - cell viability counter screen (AID 743209); note: nearly all actives have a fitted effect of over 50% in size
Summary of the method: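 Cytotoxicity counter screen run in the same wells as the heat-shock bla reporter assay: HeLa HSE-bla cells, 5 h compound exposure at 37 C, viability read by CellTiter-Glo luminescence.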

[4] = qHTS assay for small molecule activators of the heat shock response signaling pathway (AID 743210; active = well fitted activation curve with a large enough effect in the signal ratio in the repeat runs, with a control signal flat, not every such curve was filed as active; the % refers to the signal ratio; note: series mostly up to about 63 µM)
Summary of the method: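 Heat shock element–beta-lactamase HeLa reporter cells; qHTS with compounds for 5 h at 37 C; detection by FRET substrate fluorescence after 2.5 h at RT.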

[5] = qHTS assay to identify small molecule antagonists of the estrogen receptor alpha (ER-alpha) signaling pathway - cell viability counter screen (AID 743074; calls by dose curve;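 note: HEK293 cells carrying ER-alpha-UAS-bla reporter stimulated with 17beta-estradiol; nearly all actives have a fitted effect of over 45% in size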)
[6] = target: Estrogen receptor (Homo sapiens) (UniProt P03372); experiment: qHTS assay to identify small molecule agonists of the estrogen receptor alpha (ER-alpha) signaling pathway using the BG1 cell line (AID 743079); note: nearly all actives have a fitted effect of over 20% in size
Chain of Estrogen receptor (Homo sapiens) (P03372 whole entry, looked up): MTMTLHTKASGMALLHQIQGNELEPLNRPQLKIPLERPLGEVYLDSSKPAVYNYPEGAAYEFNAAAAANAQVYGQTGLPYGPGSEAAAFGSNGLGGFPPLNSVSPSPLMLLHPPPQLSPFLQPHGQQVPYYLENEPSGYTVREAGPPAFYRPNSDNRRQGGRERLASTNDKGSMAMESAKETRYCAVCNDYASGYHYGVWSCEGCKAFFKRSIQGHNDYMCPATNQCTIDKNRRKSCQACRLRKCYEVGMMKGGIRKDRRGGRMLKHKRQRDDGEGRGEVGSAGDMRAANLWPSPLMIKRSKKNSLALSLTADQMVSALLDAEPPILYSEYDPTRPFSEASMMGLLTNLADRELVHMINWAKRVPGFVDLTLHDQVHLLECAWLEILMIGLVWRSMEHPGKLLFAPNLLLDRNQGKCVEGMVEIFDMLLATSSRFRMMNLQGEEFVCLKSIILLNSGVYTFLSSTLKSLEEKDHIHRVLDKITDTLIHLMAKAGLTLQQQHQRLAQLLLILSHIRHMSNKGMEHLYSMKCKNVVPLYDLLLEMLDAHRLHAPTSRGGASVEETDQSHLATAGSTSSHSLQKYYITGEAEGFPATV

[7] = qHTS assay to identify small molecule antagonists of the estrogen receptor alpha (ER-alpha) signaling pathway using the BG1 cell line - cell viability counter screen (AID 743081);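 note: compound given together with 17beta-estradiol as the ER stimulus; series mostly up to about 70 µM; nearly all actives have a fitted effect of over 45% in size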
Aromatase (Homo sapiens) = Aromatase (Homo sapiens) (UniProt P11511); experiment: qHTS assay to identify aromatase inhibitors (AID 743083); note: series mostly up to about 70 µM; nearly all actives have a fitted effect of over 55% in size
Chain of Aromatase (Homo sapiens) (P11511 whole entry, looked up): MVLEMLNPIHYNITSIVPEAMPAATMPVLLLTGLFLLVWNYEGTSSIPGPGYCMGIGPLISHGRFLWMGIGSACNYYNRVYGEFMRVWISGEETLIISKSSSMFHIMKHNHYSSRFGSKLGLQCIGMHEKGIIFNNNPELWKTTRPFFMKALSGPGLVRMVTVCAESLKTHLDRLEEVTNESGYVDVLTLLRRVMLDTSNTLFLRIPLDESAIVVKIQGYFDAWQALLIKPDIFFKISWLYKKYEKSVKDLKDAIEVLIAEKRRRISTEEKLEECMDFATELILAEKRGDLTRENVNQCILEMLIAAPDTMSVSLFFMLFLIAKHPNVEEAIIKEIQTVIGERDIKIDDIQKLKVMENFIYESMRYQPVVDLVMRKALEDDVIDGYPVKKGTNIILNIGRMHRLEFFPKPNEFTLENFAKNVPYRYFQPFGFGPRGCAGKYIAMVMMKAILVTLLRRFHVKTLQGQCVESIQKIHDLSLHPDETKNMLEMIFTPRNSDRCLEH

[8] = qHTS assay to identify aromatase inhibitors - cell viability counter screen (AID 743084);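 note: cells stimulated with testosterone during compound exposure; nearly all actives have a fitted effect of over 55% in size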
[9] = target: Aryl hydrocarbon receptor (Homo sapiens) (UniProt P35869); experiment: qHTS assay to identify small molecule that activate the aryl hydrocarbon receptor (AhR) signaling pathway (AID 743085);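 note: HG2L7.5c1 human HepG2 liver cells with stably integrated DRE-driven firefly reporter; series mostly up to about 70 µM; nearly all actives have a fitted effect of over 15% in size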
Chain of Aryl hydrocarbon receptor (Homo sapiens) (P35869 whole entry, looked up): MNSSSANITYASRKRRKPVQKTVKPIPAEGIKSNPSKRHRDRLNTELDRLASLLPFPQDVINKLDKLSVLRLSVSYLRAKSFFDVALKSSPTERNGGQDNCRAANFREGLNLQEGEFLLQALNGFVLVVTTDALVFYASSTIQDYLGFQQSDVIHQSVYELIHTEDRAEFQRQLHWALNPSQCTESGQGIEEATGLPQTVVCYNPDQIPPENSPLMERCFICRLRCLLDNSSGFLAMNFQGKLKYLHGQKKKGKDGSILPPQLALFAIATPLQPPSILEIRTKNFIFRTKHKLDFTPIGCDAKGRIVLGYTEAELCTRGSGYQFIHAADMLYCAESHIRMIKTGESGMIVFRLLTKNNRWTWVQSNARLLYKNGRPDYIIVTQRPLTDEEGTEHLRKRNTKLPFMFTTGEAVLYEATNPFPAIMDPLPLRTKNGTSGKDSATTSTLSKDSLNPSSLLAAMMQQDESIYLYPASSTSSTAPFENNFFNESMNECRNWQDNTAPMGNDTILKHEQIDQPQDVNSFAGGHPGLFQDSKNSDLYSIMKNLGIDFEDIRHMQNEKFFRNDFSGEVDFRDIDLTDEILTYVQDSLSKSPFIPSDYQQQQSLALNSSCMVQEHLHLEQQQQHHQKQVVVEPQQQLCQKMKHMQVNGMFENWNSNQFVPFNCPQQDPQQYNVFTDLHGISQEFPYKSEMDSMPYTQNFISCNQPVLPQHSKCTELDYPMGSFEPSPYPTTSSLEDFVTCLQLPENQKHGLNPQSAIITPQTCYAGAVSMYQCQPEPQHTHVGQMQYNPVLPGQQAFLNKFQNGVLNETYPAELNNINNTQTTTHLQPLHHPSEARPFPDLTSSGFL
Summary of the method: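 Steps: seed HepG2-AhR-luc cells; allow 5 h at 37C; pin-transfer test compound or vehicle; incubate 24 h at 37C; add viability dye (30 min, 37C) and read fluorescence; add luciferase substrate (30 min, RT) and read luminescence.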

[10] = qHTS assay to identify small molecule that activate the aryl hydrocarbon receptor (AhR) signaling pathway - cell viability counter screen (AID 743086);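 note: HepG2 liver cells carrying the AhR DRE luciferase reporter; series mostly up to about 70 µM; nearly all actives have a fitted effect of over 45% in size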
Summary of the method: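 HepG2-AhR-luc (HG2L7.5c1) cells, 4000/well, were preincubated 5 h at 37C, exposed to compound in qHTS format for 24 hr at 37C, then given CellTiter-Fluor for 30 min; viability was read as fluorescence in the reporter wells.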

[11] = target: Peroxisome proliferator-activated receptor gamma (Homo sapiens) (UniProt P37231); experiment: qHTS assay to identify small molecule agonists of the peroxisome proliferator-activated receptor gamma (PPARg) signaling pathway (AID 743094; active = well fitted activation curve with a large enough effect in the signal ratio in the repeat runs, not every such curve was filed as active; the % refers to the signal ratio)
Chain of Peroxisome proliferator-activated receptor gamma (Homo sapiens) (P37231 whole entry, looked up): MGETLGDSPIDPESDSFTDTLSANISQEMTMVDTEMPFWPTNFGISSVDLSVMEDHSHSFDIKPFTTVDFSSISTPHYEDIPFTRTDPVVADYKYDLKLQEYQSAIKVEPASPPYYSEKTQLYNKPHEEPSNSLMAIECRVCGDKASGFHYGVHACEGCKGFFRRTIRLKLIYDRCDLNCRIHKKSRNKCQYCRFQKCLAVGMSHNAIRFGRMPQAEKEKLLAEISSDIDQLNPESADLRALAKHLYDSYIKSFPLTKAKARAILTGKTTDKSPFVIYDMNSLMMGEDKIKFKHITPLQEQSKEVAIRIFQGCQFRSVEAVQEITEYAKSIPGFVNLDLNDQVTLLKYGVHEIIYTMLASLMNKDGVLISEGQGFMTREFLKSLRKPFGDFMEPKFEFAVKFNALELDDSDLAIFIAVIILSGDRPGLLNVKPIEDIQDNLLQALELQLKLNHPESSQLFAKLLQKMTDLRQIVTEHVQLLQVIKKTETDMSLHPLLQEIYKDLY
Summary of the method: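 Agonist activity was taken from a beta-lactamase reporter (FRET substrate, 1 h at room temperature) in HEK293H cells carrying a PPARg UAS-bla construct. Compounds in DMSO were incubated 17 h at 37C after a 5 h cell pre-incubation.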

[12] = qHTS assay for small molecule agonists of the antioxidant response element (ARE) signaling pathway (AID 743202; active = well fitted activation curve with a large enough effect in the signal ratio in the repeat runs, not every such curve was filed as active; the % refers to the signal ratio)
Summary of the method: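 Following a 16 h, 37 C exposure of reporter HepG2 cells (ARE-driven beta-lactamase, 2,000 cells/well) to compounds, FRET substrate was applied for 2 h at room temperature and fluorescence intensity recorded.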

[13] = qHTS assay to identify small molecule antagonists of the thyroid receptor (TR) signaling pathway (AID 743065)
Summary of the method: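 GH3.TRE-Luc rat pituitary cells carrying two TR response elements driving luciferase were plated for 4 h, given compound plus 1 nM T3 (final), and incubated 23.5 h at 37 C. ONE-Glo luminescence measured reporter inhibition; CellTiter-Fluor fluorescence tracked cytotoxicity.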

[14] = test system: thyroid hormone receptor (rat, GH3 cells); experiment: qHTS assay to identify small molecule agonists of the thyroid receptor (TR) signaling pathway (AID 743066; calls by dose curve)
[15] = target: Peroxisome proliferator-activated receptor gamma (Homo sapiens) (UniProt P37231); experiment: qHTS assay to identify small molecule antagonists of the peroxisome proliferator-activated receptor gamma (PPARg) signaling pathway (AID 743191; calls by dose curve; note: series mostly up to about 63 µM; nearly all actives have a fitted effect of over 30% in size)
Summary of the method: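 GeneBLAzer PPARg UAS-bla HEK293H cells carrying a UAS-driven beta-lactamase reporter were plated at 3000 cells/well, preincubated 5 h at 37C, then given compound for 17 h at 37C; LiveBLAzer B/G FRET substrate was read after 1 h at room temperature.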

[16] = target: Estrogen receptor (Homo sapiens) (UniProt P03372); experiment: qHTS assay to identify small molecule antagonists of the estrogen receptor alpha (ER-alpha) signaling pathway (AID 743069; active = well fitted curve in the direction sought with a large enough effect in the signal ratio in the repeat runs, not every such curve was filed as active; the % refers to the signal ratio)
Summary of the method: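 A 17beta-estradiol challenge was applied right after compound transfer to ER-alpha-UAS-bla HEK293 cells previously kept in charcoal-stripped serum. Plates stood 18 hr at 37C and 5% CO2; fluorescence was read following 2 hr FRET substrate loading at room temperature.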

[17] = target: Estrogen receptor (Homo sapiens) (UniProt P03372); experiment: qHTS assay to identify small molecule agonists of the estrogen receptor alpha (ER-alpha) signaling pathway (AID 743075; calls by dose curve;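 note: HEK293 GripTite cells with ER-alpha and UAS-driven beta-lactamase reporter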)
[18] = qHTS assay to identify small molecule antagonists of the estrogen receptor alpha (ER-alpha) signaling pathway using the BG1 cell line (AID 743080; calls by dose curve; note: series mostly up to about 70 µM; nearly all actives have a fitted effect of over 25% in size)
Summary of the method: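 Antagonist mode: compounds in DMSO were pinned onto BG1-Luc-4E2 cells alongside 17beta-estradiol agonist, incubated 21.5 h, and ERE-driven luciferase measured with ONE-Glo. Cytotoxicity was multiplexed using CellTiter-Fluor fluorescence.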

Measured: Potency

O=c1[nH]c2ccccc2c(=O)n1CCCl
inactive: [1] | [2] | [3] | [4]

CCCCCCCCCCCCCCCCCCOCC(O)CO (stereo not given)
not listed: [13] | [14] | [15] | [16] | [17] | [18]
inactive: all other assays above

Cc1ccccc1C(=O)O
not listed: [4] | [6] | [8] | [16] | [17] | [18]
inactive: all other assays above

NC1CCN(c2cccc(Cl)n2)CC1
not listed: [6] | [7] | [10] | [13] | [16] | [17] | [18]
inactive: all other assays above

C=CC(=O)N1CCOCC1
not listed: [1] | [6] | [10] | [16] | [17] | [18]
inactive: all other assays above

CCn1c(=O)c2c(nc(/C=C/c3ccc(OC)c(OC)c3)n2C)n(CC)c1=O
inactive: [1] | [12] | [2] | [3] | [4]

COc1ccc(NC(C)=O)cc1
not listed: [5] | [6] | [15] | [16] | [17] | [18]
inactive: all other assays above

NC(CS)C(=O)O (stereo not given)
not listed: [6] | [7] | [12] | [15] | [16] | [17] | [18]
inactive: all other assays above

OC1OC[C@@H](O)[C@H](O)[C@H]1O (stereo not given in full)
not listed: [5] | [6] | [15] | [16] | [17] | [18]
inactive: all other assays above

CN(C)CCn1nnnc1SCC1=C(C(=O)O)N2C(=O)[C@@H](NC(=O)Cc3csc(N)n3)[C@H]2SC1
not listed: [5] | [6] | [12] | [16] | [17] | [18]
inactive: all other assays above

CCN1CCCC(OC(=O)C(c2ccccc2)c2ccccc2)C1 (stereo not given)
not listed: [2] | [7] | [8] | [13]
inactive: all other assays above

OC/C=C/c1ccccc1
not listed: [2] | [6] | [11] | [15] | [16] | [17] | [18]
inactive: all other assays above

O=c1[nH]c(=O)n([C@H]2O[C@H](CO)[C@@H](O)[C@@H]2O)cc1/C=C\Br
inactive: [12] | [2] | [3]

Cc1c(F)cc2c(=O)c(C(=O)O)cn3c2c1CCC3C (stereo not given)
inactive: [12] | [2] | [3] | [4]

O=C1CC2(CCCC2)CC(=O)N1
inactive: [15] | [1] | [12] | [2] | [3] | [4]

CC(C)CCCC(C)NCCC(C)C (stereo not given)
inactive: [1] | [2] | [3] | [4]

Nc1ncnc2c1ncn2Cc1c(F)cccc1Cl
inactive: [1] | [12] | [2] | [3] | [4]

C#CC(O)C(CC)CCCC (stereo not given)
not listed: [1] | [6] | [10] | [15] | [16] | [17] | [18]
inactive: all other assays above

CO[Si](OC)(OC)OC
not listed: [6] | [13] | [15] | [16] | [17] | [18]
inactive: all other assays above
